Screen size: about 5,500 compounds; about 2,000 (36%) were called active. About 18% were inconclusive and are not listed. Cut-off read from the data, not from the text of the source: active = normalized growth mostly below about 0.91 (no sharp cut-off); inconclusive = no clear call, values can overlap the other calls; inactive = mostly above about 0.92. Some of the results follow.
Experiment: chemical genetic growth profiling, strain panel (AID 1159580);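 note: tested at 20 µM; growth read once vehicle control cultures reached saturation at 30 °C; 1 = growth at the plate median or of vehicle wells; lower values mean less growth of the strain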
Conditions: growth OD

Measured: normalized growth

Nc1ncn([C@@H]2O[C@H](CO)[C@@H](O)[C@H]2O)c(=O)n1
inactive: S. cerevisiae deletion strains, locus YJR066W, strain TOR1, hits give low values 0.948 | S. cerevisiae deletion strains, locus YKL009W, strain mrt4, hits give low values 1 | S. cerevisiae deletion strains, locus YKL068W, hits give low values 0.997 | S. cerevisiae deletion strains, locus YKL085W, strain MDH1 (second series), hits give low values 0.989 | S. cerevisiae deletion strains, locus YKL085W, strain MDH1, hits give low values 0.989 | S. cerevisiae deletion strains, locus YKL160W, strain elf1, hits give low values 0.99 | S. cerevisiae deletion strains, locus YKL190W, strain CNB1, hits give low values 1.01 | S. cerevisiae deletion strains, locus YKR001C, strain vps1, hits give low values 1.02 | S. cerevisiae deletion strains, locus YKR026C, strain gcn3, hits give low values 1.07 | S. cerevisiae deletion strains, locus YKR091W, strain srl3, hits give low values 0.967 | S. cerevisiae deletion strains, locus YLL001W, strain dnm1, hits give low values 0.952 | S. cerevisiae deletion strains, locus YLL026W, hits give low values 0.997 | S. cerevisiae deletion strains, locus YLL041C, strain sdh2, hits give low values 0.989 | S. cerevisiae deletion strains, locus YLR027C, strain aat2, hits give low values 0.985 | S. cerevisiae deletion strains, locus YLR039C, strain RIC1, hits give low values 1.01 | S. cerevisiae deletion strains, locus YLR058C, strain SHM2, hits give low values 1.02 | S. cerevisiae deletion strains, locus YLR102C, strain apc9, hits give low values 0.993 | S. cerevisiae deletion strains, locus YLR113W, strain HOG1, hits give low values 0.951 | S. cerevisiae deletion strains, locus YLR221C, strain rsa3, hits give low values 1.01 | S. cerevisiae deletion strains, locus YLR258W, strain gsy2, hits give low values 0.992 | S. cerevisiae deletion strains, locus YLR262C, strain YPT6 (second series), hits give low values 0.955 | S. cerevisiae deletion strains, locus YLR262C, strain YPT6, hits give low values 1.06 | S. cerevisiae deletion strains, locus YLR268W, strain sec22, hits give low values 0.99 | S. cerevisiae deletion strains, locus YLR320W, strain mms22, hits give low values 1 | S. cerevisiae deletion strains, locus YLR330W, strain CHS5, hits give low values 1 | S. cerevisiae deletion strains, locus YLR342W, strain FKS1 (second series), hits give low values 1 | S. cerevisiae deletion strains, locus YLR342W, strain FKS1, hits give low values 0.932 | S. cerevisiae deletion strains, locus YLR357W, strain rsc2, hits give low values 1.01 | S. cerevisiae deletion strains, locus YLR370C, strain arc18, hits give low values 0.985 | S. cerevisiae deletion strains, locus YLR371W, strain rom2, hits give low values 0.994 | S. cerevisiae deletion strains, locus YLR384C, strain iki3, hits give low values 0.974 | S. cerevisiae deletion strains, locus YLR418C, strain cdc73, hits give low values 0.973 | S. cerevisiae deletion strains, locus YML016C, strain PPZ1, hits give low values 1.01 | S. cerevisiae deletion strains, locus YML032C, strain rad52, hits give low values 0.998 | S. cerevisiae deletion strains, locus YML120C, strain ndi1, hits give low values 0.986 | S. cerevisiae deletion strains, locus YML124C, strain tub3, hits give low values 1 | S. cerevisiae deletion strains, locus YMR058W, strain fet3, hits give low values 0.989 | S. cerevisiae deletion strains, locus YMR078C, strain ctf18, hits give low values 0.992 | S. cerevisiae deletion strains, locus YMR125W, strain sto1, hits give low values 0.962 | S. cerevisiae deletion strains, locus YMR129W, hits give low values 0.996 | S. cerevisiae deletion strains, locus YMR205C, strain PFK2, hits give low values 0.967 | S. cerevisiae deletion strains, locus YMR223W, strain ubp8, hits give low values 0.989 | S. cerevisiae deletion strains, locus YMR231W, strain pep5, hits give low values 0.985 | S. cerevisiae deletion strains, locus YMR307W, strain GAS1, hits give low values 0.982 | S. cerevisiae deletion strains, locus YNL067W, strain RPL9B, hits give low values 1.02 | S. cerevisiae deletion strains, locus YNL071W, strain lat1, hits give low values 1.01 | S. cerevisiae deletion strains, locus YNL153C, strain GIM3, hits give low values 1.04 | S. cerevisiae deletion strains, locus YNL183C, strain NPR1, hits give low values 0.935 | S. cerevisiae deletion strains, locus YNL209W, strain ssb2, hits give low values 0.997 | S. cerevisiae deletion strains, locus YNL233W, strain BNI4, hits give low values 1.03 | S. cerevisiae deletion strains, locus YNL248C, strain rpa49, hits give low values 0.951 | S. cerevisiae deletion strains, locus YNL250W, strain rad50, hits give low values 1.01 | S. cerevisiae deletion strains, locus YNL271C, strain bni1, hits give low values 1 | S. cerevisiae deletion strains, locus YNL298W, strain CLA4, hits give low values 1 | S. cerevisiae deletion strains, locus YNL307C, strain MCK1, hits give low values 0.998 | S. cerevisiae deletion strains, locus YNL322C, strain KRE1 (second series), hits give low values 0.978 | S. cerevisiae deletion strains, locus YNL322C, strain KRE1, hits give low values 1.01 | S. cerevisiae deletion strains, locus YNR049C, strain mso1, hits give low values 0.968 | S. cerevisiae deletion strains, locus YNR052C, strain pop2, hits give low values 0.993 | S. cerevisiae deletion strains, locus YOL006C, strain TOP1, hits give low values 1.07 | S. cerevisiae deletion strains, locus YOL012C, strain htz1 0.991 | S. cerevisiae deletion strains, locus YOL147C, strain pex11, hits give low values 1 | S. cerevisiae deletion strains, locus YOR001W, strain rrp6, hits give low values 0.976 | S. cerevisiae deletion strains, locus YOR061W, strain CKA2, hits give low values 1.02 | S. cerevisiae deletion strains, locus YOR069W, strain VPS5, hits give low values 1.01 | S. cerevisiae deletion strains, locus YOR070C, strain gyp1, hits give low values 0.99 | S. cerevisiae deletion strains, locus YOR080W, strain dia2, hits give low values 0.967 | S. cerevisiae deletion strains, locus YOR083W, strain WHI5, hits give low values 0.968 | S. cerevisiae deletion strains, locus YOR106W, strain vam3, hits give low values 0.959 | S. cerevisiae deletion strains, locus YOR136W, strain idh2, hits give low values 1 | S. cerevisiae deletion strains, locus YOR144C, strain elg1, hits give low values 0.99 | S. cerevisiae deletion strains, locus YOR184W, strain ser1, hits give low values 0.996 | S. cerevisiae deletion strains, locus YOR231W, strain MKK1, hits give low values 0.974 | S. cerevisiae deletion strains, locus YOR265W, strain rbl2, hits give low values 0.989 | S. cerevisiae deletion strains, locus YOR270C, strain vph1, hits give low values 0.958 | S. cerevisiae deletion strains, locus YOR290C, strain snf2, hits give low values 1.01 | S. cerevisiae deletion strains, locus YOR316C, strain cot1, hits give low values 0.997 | S. cerevisiae deletion strains, locus YPL051W, strain arl3, hits give low values 0.992 | S. cerevisiae deletion strains, locus YPL078C, strain atp4, hits give low values 0.958 | S. cerevisiae deletion strains, locus YPL106C, strain sse1, hits give low values 0.978 | S. cerevisiae deletion strains, locus YPL240C, strain hsp82, hits give low values 0.986 | S. cerevisiae deletion strains, locus YPL241C, strain CIN2, hits give low values 1.01 | S. cerevisiae deletion strains, locus YPL256C, strain CLN2, hits give low values 0.975 | S. cerevisiae deletion strains, locus YPR119W, strain clb2, hits give low values 0.99 | S. cerevisiae deletion strains, locus YPR141C, strain kar3, hits give low values 0.99 | S. cerevisiae deletion strains, locus YPR163C, strain tif3, hits give low values 0.998 | S. cerevisiae deletion strains, locus YPR167C, strain met16, hits give low values 0.994 | S. cerevisiae deletion strains, strain wtn01, hits give low values 1.01 | S. cerevisiae strains, strain wild type, hits give low values 1.01
